Screening data from PubChem.
CYP2C9 inhib: human CYP2C9 inhibition. CYP2C9 Supersomes, luciferin-H conversion, luminescence. P11712. inhibition, % at 5 µM. 20% of 96,000 active;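 active = blocking of liver enzyme CYP2C9 beyond about 50% at 5 µM, limit read from the data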
Target sequence (P11712 whole entry, looked up): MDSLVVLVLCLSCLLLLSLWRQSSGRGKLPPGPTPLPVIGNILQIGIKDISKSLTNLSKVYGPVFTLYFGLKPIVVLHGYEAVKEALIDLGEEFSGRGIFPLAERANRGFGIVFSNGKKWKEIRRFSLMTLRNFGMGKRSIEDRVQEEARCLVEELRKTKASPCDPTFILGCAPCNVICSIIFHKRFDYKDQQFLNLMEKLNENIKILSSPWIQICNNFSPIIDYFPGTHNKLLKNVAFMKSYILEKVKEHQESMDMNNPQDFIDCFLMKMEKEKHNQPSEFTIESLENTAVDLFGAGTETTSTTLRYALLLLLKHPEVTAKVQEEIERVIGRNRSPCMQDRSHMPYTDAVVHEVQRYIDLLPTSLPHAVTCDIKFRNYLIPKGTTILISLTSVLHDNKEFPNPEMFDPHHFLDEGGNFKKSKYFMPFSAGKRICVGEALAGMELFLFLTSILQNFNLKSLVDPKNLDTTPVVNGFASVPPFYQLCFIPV
CYP2C19 act: cytochrome P450 2C19 (human) activation; activation factor at 5 µM; recombinant CYP2C19, luciferin-H EGE luminescence; hits give high values; 0 = fully inhibited enzyme, 1 = untreated enzyme; 96,000 tested, under 10 active; P33261;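 active = activation factor of at least 2 at 5 µM in the primary screen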;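 note: 0 = wells with 2.5 mM tranylcypromine and 1 = vehicle-only wells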
CYP2C19 inh: human CYP2C19 inhibition; AID 778; 21% of 96,000 active; CYP2C19 Supersomes, luciferin-H EGE luminescence, 30 min; inhibition, % at 5 µM;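 active = CYP2C19 inhibition above a set limit at 5 µM in the primary screen, cut at about 50% in these data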;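 note: plate controls were negative control wells for no effect and 2.5 mM tranylcypromine positive control for full effect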
Cav32 inh: blocks human Cav3.2 T-type calcium channel; O95180; Cav3.2-expressing cells, Fluo-4 calcium fluorescence FDSS; hits give low values; B-score at 10 µM; 4% of 100,000 active; AID 449739;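 active = single-dose well whose peak fluorescence ratio is a statistical outlier from its plate by either plate-standardised score or position-corrected B-score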
CYP2C9 activ: activators of human CYP2C9 | P11712 | recombinant CYP2C9, luciferin-H conversion, luminescence; hits give high values; factor 1 = untreated enzyme, 0 = blocked | activation factor at 5 µM | 1.4% of 96,000 active | AID 1024;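 active = activation factor of 2 or more for CYP2C9 at a 5 µM dose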;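 note: 0 = sulfaphenazole-blocked wells and 1 = vehicle-only wells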
An asterisk follows results filed as active; x = no result shown. Sampled rows, rich in hits. Any-hit rate of the full collection: about 27%.

SMILES	CYP2C9 inhib	CYP2C19 act	CYP2C19 inh	Cav32 inh	CYP2C9 activ
Cc1csc(NC(=O)CCc2nc3ccccc3s2)n1	-77	0.2	83*	-2.2	1.8
Cn1c(CCNC(=O)c2ccc(Cl)c(Cl)c2)nnc1SCc1ccc(Cl)c(Cl)c1	16	1	3	1	0.8
COc1ccc(C(OC(=O)c2ccco2)C(=O)NCC2CCCO2)cc1 (stereo not given)	21	0.6	40	-0.22	0.8
Cc1cc(C)n(S(=O)(=O)c2cccc(Cl)c2Cl)n1	26	0.5	54*	0.62	0.7
CCCCCCNc1c([N+](=O)[O-])cc(C)cc1[N+](=O)[O-]	x	x	x	0.0096	x
O=C(NC1CCCCCCC1)C1CCC(CNc2c(N3CCCC3)c(=O)c2=O)CC1 (stereo not given)	4	1	-1	0.034	1
Cc1cccc(C(=O)N2CCN(Cc3ccc4c(c3)OCO4)CC2)c1	38	0.1	92*	0.37	0.6
O=C(CN1CCN(c2ccccn2)CC1)Nc1ccccc1	32	0.4	56*	0.94	0.7
CC(C)CC(=O)Nc1ccc(S(=O)(=O)NCc2ccco2)cc1	46	1.1	-7	0.97	0.5
COC(=O)CSc1nc(-c2ccccc2)cc(-c2ccco2)c1C#N	89*	0.5	49	-1.4	0.1
CC(C)Oc1nnnn1-c1ccccc1	63*	0.6	39	-0.064	0.4
CCC/C=C1/CCCOC(C(=O)NCCN2CCOCC2)(C(F)(F)F)C1 (stereo not given)	x	x	x	0.0016	x
N#Cc1c(-n2cccc2)cccc1-n1cccc1	-270	0.4	62*	-0.4	3.7*
COc1ccc(OC)c2[nH]c(=O)c(CCNC(=O)c3ccc(Br)o3)cc12	-58	0.2	77*	-0.19	1.6
O=C(O)CCC(=O)N1CCc2cc(S(=O)(=O)NC3CCCC3)ccc21	-7	1.2	-16	-4.2	1.1
Cc1cc(C)c2c(c1)/C(=N/NC(=S)Nc1ccc(F)cc1)CCC2	-27	1.1	-9	0.54	1.3
CCOc1ccc(NC(=O)CSc2nnc(-c3ccccc3)n2N)cc1	2	1.1	-9	-0.29	1
S=c1[nH]nc(-c2ccco2)n1Cc1ccccc1	50*	0.6	38	0.084	0.5
Cc1cc(Nc2c(C)n(C)n(-c3ccccc3)c2=O)n2c(nc3ccccc32)c1C#N	40	0.7	27	x	0.6
O=C1CC(c2ccccc2)CC(O)=C1C=NCCN1CCN(C(=S)Nc2cccc(Cl)c2)CC1 (stereo not given)	47	0.3	72*	-3.6	0.5
Cc1cc(C(=O)CNCc2ccco2)c(C)n1-c1ccc(F)cc1	28	0.5	51*	0.55	0.7
CCCCc1cc2c(c(NC(=O)CC)n1)c(=O)oc1ccccc12	15	0.9	10	0.034	0.9
CCOC(=O)c1cnc(SC2CC(=O)N(c3ccc(C)cc3)C2=O)nc1N (stereo not given)	23	1	-3	1	0.8
CCCCN(C(=O)NC(=O)Nc1ccccc1OCC)S(C)(=O)=O	79*	0.5	54*	-1.1	0.2
Cc1ccc(OCCSCc2nc3ccccc3[nH]2)cc1	63*	0.4	59*	-5.5*	0.4
SMILES	CYP2C9 inhib	CYP2C19 act	CYP2C19 inh	Cav32 inh	CYP2C9 activ
COc1ccc(S(=O)(=O)N(C)Cc2cccs2)cc1Br	-36	0	96*	-2.7	1.4
CC(=NCCCn1ccnc1)c1c(-c2ccccc2)[nH]n(-c2nc3ccccc3s2)c1=O	98*	0	99*	0.83	0
CN(C)c1nc(SCC#N)nc(N(C)C)n1	x	x	x	0.29	x
C=CCC1(O)C(=O)N2C(=C1C(=O)N1CCOCC1)c1ccccc1CC2(C)C (stereo not given)	11	0.9	5	0.14	0.9
Cc1c(C)n(C)c2ccc(C(=O)Nc3cccc4ccccc34)cc12	-267	0.8	16	-2.3	3.7*
COC(=O)CSc1nnc(-c2ccc3c(c2)OCO3)n1C	6	1	3	0.5	0.9
CC(O)CCC(=O)NCCNC(=O)CCC(C)O (stereo not given)	-15	1.2	-18	-1.2	1.1
O=C(COC(=O)C1COc2ccccc2O1)NC(=O)NC1CCCCC1 (stereo not given)	14	1	2	0.14	0.9
COc1ccc(CC(C)N2CCN(c3ccccc3)CC2)cc1OC (stereo not given)	-16	0.8	25	0.24	1.2
O=C1c2ccccc2C(=O)N1OCc1cccc(Cl)c1	-5	0.2	76*	0.83	1.1
O=C(CSc1ncn(-c2ccccc2)n1)Nc1nc2c(s1)CCCC2	64*	0.6	44	-4.2*	0.4
CCOc1c2ccc(C(=O)NCC34CC5CC(CC(C5)C3)C4)cc2nn1CC	25	0.9	7	-0.28	0.7
O=C(Cc1nc2ccccc2[nH]1)NCc1ccco1	8	0.8	18	x	0.9
CN1CCN(C(=O)C23CCC(C)(c4nc5ccccc5nc42)C3(C)C)CC1 (stereo not given)	-5	1.1	-7	1.3	1
O=C(c1ccc(OCC2CCCO2)cc1)N1CCN(c2ccccc2)CC1 (stereo not given)	31	0.8	25	0.21	0.7
Cc1cccc2cc(C(c3nnnn3Cc3ccc4c(c3)OCO4)N3CCCC3)c(=O)[nH]c12 (stereo not given)	50*	0.6	38	-1	0.5
O=C1CCSc2ccc(Cl)cc2N1Cc1cccc(Cl)c1	14	0.4	64*	-3.4	0.9
CN(C)c1ccc(P(=O)(OCc2ccccc2)C(O)c2ccncc2)cc1 (stereo not given)	63*	0.3	66*	x	0.4
CCOC(=O)CN1C(=O)N[C@@H](c2ccco2)C(C(=O)OC)=C1C	x	x	x	0.77	x
CC(C)Oc1ccccc1-c1nc(SCC(=O)O)n[nH]1	-7	1	-2	0.64	1.1
CCn1c(SCC(=O)c2ccccc2)nnc1-c1cccs1	16	0.3	69*	-0.025	0.8
O=C(C1CC(c2ccc(F)cc2)=NO1)N1CCCc2ccccc21 (stereo not given)	-138	0.5	52*	-1.4	2.4*
CCCc1[nH]nc2c1C(c1cccnc1)C(C#N)=C(N)O2 (stereo not given)	-5	1	-1	0.054	1
COc1ccc(-n2c(SCCC#N)nnc2-c2cc(Cl)ccc2OC)cc1Cl	x	x	x	-4.3*	x
Cc1cc(NC(=O)C2CCN(S(=O)(=O)c3cnc[nH]3)CC2)ccc1Br	79*	0.5	45	1	0.2
SMILES	CYP2C9 inhib	CYP2C19 act	CYP2C19 inh	Cav32 inh	CYP2C9 activ
N#Cc1nc(COc2cccc(Cl)c2)oc1N1CCN(c2ccccc2)CC1	57*	0.5	50	-2.4	0.4
N=c1n(CCN2CCCCC2)c2ccccc2n1CC(O)c1cccc(Br)c1 (stereo not given)	2	0.9	6	-1.3	1
CN(C(=S)Nc1ccccc1F)C1(c2ccccc2Cl)CCCCC1=O (stereo not given)	3	0.2	82*	0.66	1
CCCC1(C(=O)OCC)NC(c2ccc(N(C)C)cc2)C2C(=O)N(c3ccccc3)C(=O)C21 (stereo not given)	x	x	x	0.064	x
Cc1oc(-c2ccc(Cl)cc2)nc1CN1CCC(C(=O)NCc2cccs2)CC1	7	1	1	-7.5*	0.9
Cc1sc2ncnc(NCc3ccco3)c2c1C	61*	0.2	78*	x	0.4
